HEK293 tox = cytotoxic in the GLP-1 receptor inverse agonist counter-screen. Potency, µM (highest dose often 38.3 µM), for inactives: top-dose activity change, negative = inhibition, usual class: inhibitors. 0.13% of 410,000 active. AID 624418. HEK293 cAMP-luciferase reporter cells, luminescence, 24 h;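 also: loss of luciferase light is scored as toxicity; potency is read from the fitted curve at half-maximal effect; % is scaled to controls: 0 for no effect and ±100 for the full control effect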
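Here, cytotoxicity is scored as loss of luminescence. The MLSMR collection was tested on cells seeded in medium containing 10% Nu serum, with a 24 hr compound exposure preceded by 12 hours of culture.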
PTHR1 ag = activates the human parathyroid hormone receptor PTHR1 | Q03431 | 0.075% of 410,000 active | HEK293 GP2 PTHR1 cells, GloSensor cAMP luminescence, 1 h | Potency, µM (titrated, usually from 115 µM), for inactives: at the highest dose activation, actives largely listed as activators; also: potency is read from the fitted curve at half-maximal effect; nearly all actives have a fitted effect of over 55% in size
Target sequence (Q03431 whole entry, looked up): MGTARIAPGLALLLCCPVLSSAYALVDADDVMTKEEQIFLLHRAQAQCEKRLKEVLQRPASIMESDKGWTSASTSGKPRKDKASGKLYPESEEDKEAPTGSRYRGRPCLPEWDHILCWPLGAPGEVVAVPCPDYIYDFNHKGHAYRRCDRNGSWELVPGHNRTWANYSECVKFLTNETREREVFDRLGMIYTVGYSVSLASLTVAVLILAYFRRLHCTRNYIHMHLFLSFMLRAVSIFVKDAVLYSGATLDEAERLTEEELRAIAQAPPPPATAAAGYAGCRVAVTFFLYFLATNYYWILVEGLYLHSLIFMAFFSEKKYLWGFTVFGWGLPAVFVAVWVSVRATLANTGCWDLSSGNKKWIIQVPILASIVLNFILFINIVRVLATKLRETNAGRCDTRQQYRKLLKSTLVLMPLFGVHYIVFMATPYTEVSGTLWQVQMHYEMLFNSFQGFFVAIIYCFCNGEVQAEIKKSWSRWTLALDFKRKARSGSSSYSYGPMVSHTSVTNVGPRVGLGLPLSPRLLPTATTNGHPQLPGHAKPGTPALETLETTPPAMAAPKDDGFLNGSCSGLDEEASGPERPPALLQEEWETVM
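HEK-293-derived GP2 cells expressing PTHR1 and a GloSensor cAMP reporter, 3,000/well, plated overnight, given luciferin plus IBMX (each 0.5 mM as added) for 1 h at 37 °C, then compound for 1 h at 37 °C. Luminescence was read after 15 min at room temperature.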
GLP-1R inv ag = acts as inverse agonist at human GLP-1 receptor. 1.6% of 410,000 active. HEK293 GLP-1R CRE-luciferase, luminescence, 24 h; GLP-1R form is constitutively active. Potency, µM (highest dose often 38.3 µM), without a hit: top-dose activity change, negative = inhibition, hits mostly inhibitors; also: potency is read from the fitted curve at half-maximal effect; % is scaled to controls: 0 for no effect and ±100 for the full control effect; nearly all actives have a fitted effect of over 55% in size
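HEK293 cells stably co-expressing a cAMP-responsive luciferase reporter and constitutively active GLP-1R were seeded, incubated 12 h, then exposed to compounds for 24 h at 37 C. Luminescence was read 12 min after detection reagent; inverse agonists lower signal.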
TSHR antag = human thyrotropin receptor antagonism; TSHR-expressing cells, TSH-stimulated cAMP HTRF, 2 h; active compounds read low; activity change, negative = inhibition, % at 11.5 µM; 0.2% of 330,000 active; AID 504810;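 active = activity change below a set negative limit, meaning inhibition stronger than a set level, cut at about -70% in these data; inconclusive = activity change between two set negative limits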; also: % is scaled to controls: 0 for no effect and ±100 for the full control effect
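TSHR-expressing cells were treated with compounds, then stimulated with TSH at EC80 (4nM final) for 2 hours at 37 deg C. Cellular cAMP was measured by HTRF competition between lysate cAMP and cAMP-d2 for a cryptate-labelled anti-cAMP antibody.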
GLP1R ag = agonists of human GLP-1 receptor; 0.007% of 380,000 active; AID 624172; P43220; Potency, µM (highest dose often 45.6 µM), without a hit: at the top dose activation, actives largely listed as activators; HEK293 GLP-1R CRE-luciferase, luminescence, 4-6 h; cells express a hypersensitive GLP-1R form; also: potency is read from the fitted curve at half-maximal effect; % of control where 0% means no effect
Starred values were filed as active, the others as inactive; i = inactive; ? = inconclusive; . = not tested or not shown; [ ] = remark or other dose. A selection: hits, their analogues and other compounds. The true share with any hit is near 1.8%. Unless noted, calls follow the shape of the dose curve; as a rule, active = well fitted curve in the direction sought with a large enough effect; inconclusive = small, poorly fitted or top-dose-only effect, or another doubt; inactive = no such curve, though single readings can be large; an effect the other way counts as inactive or inconclusive.

SMILES | HEK293 tox | PTHR1 ag | GLP-1R inv ag | TSHR antag | GLP1R ag
Cc1ccc(C(C)C)cc1OCC(=O)NNC(=O)Nc1ccccc1 | -9.6% | -9.5% | 6.31µM* | -3.2 | 5.6%
CO/N=C\CC(=O)Nc1ccc(Cl)c(Cl)c1 | -19.0% | -14.1% | 3.16µM* | -1.5 | 4.6%
Cc1ccccc1OCC(O)CN1CCN(CC(O)COc2ccccc2C)CC1 (centres undefined) | -6.1% | -24.8% | 8.91µM* | 8.3 | -2.4%
Nc1c(C(=O)Nc2cccc(F)c2)c2ccccn2c1C(=O)c1ccccc1 | -0.5% | i | 12.6% | . | .
COc1cc(C(=O)N2CCc3ccccc32)cc(OC)c1OC | -3.7% | i | -27.0% | 14.7 | -3.8%
Cc1cc(NC(=O)c2sc(Nc3cccc(C(F)(F)F)c3)nc2N)no1 | 7.9% | -16.3%[57.5 µM] | 5.01µM* | -1.9 | 0.0%
CN=C(Nc1cc(Cl)ccc1Cl)SC1CC(=O)N(c2ccc(C(=O)OC)cc2)C1=O (centres undefined) | -22.5% | -16.2%[57.5 µM] | 3.98µM* | -2.5 | -3.7%
CC(C)N(Cc1nc(-c2ccc(Cl)cc2)no1)C(=O)CCC1CCCC1 | 9.2% | -42.7% | 10µM* | -42.3 | -0.6%
Cc1ccccc1OCCSc1nc2ccc(NC(=O)c3ccccc3)cc2s1 | -7.1% | i | 2.82µM* | . | .
CCOC(=O)c1c(C)oc2ncnc(Nc3ccc(OC)c(OC)c3)c12 | -1.6% | i | 5.5% | . | .
CC(C)(C)OC(=O)N(Cc1ccccc1)Cc1ccccc1OCc1cccc(NC(=O)c2ccccc2)c1 | 0.9% | i | ? | . | -4.3%
Cc1ccc(S(=O)(=O)N2CCCCC2)cc1NC(=O)CCOc1ccccc1 | 3.5%[1.53 µM] | -16.0% | ? | -0.3 | 8.9%
O=C(Nc1ccccc1)N(Cc1ccc(Cl)cc1)CC(O)C(F)(F)F (centres undefined) | -18.7% | i | 10µM* | 0.4 | 11.9%
CCCCOc1ccc(C(=O)N/C(=C\c2ccc(Br)cc2)C(=O)NC2CCCCC2)cc1 | 14.9% | -1.3% | 3.7% | . | .
CCOc1ccccc1CNC(=O)C1CCN(S(=O)(=O)c2c(C)noc2/C=C/c2ccccc2F)CC1 | 6.6% | i | 5.9% | . | .
Cc1ccccc1C(=O)N1CC/C(=N/OS(=O)(=O)O)c2ccc(Cl)cc21 | . | . | . | . | 3.4%
CCc1ccc(-c2cc(C)no2)cc1S(=O)(=O)NC(C)Cc1ccco1 (centres undefined) | -9.3% | -9.0% | 3.55µM* | -32.7 | 27.6%
CCC(CC)C(=O)Nc1ccc2nc(SCC(=O)N3c4ccccc4CC3C)sc2c1 (centres undefined) | 3.5% | -10.7% | ? | . | .
COc1ccc(C(=O)c2oc3ccccc3c2NC(=O)c2cc(=O)c3ccc(C)cc3o2)cc1Cl | 30.3% | -6.1% | 0.9% | . | .
Cc1ccsc1CN1CCc2nc(Nc3ccccc3)ncc2C1 | -0.8% | -88.7% | ? | . | .
CCOc1ccc(NC(=O)c2cccc(-n3cnnn3)c2)cc1 | 1.5% | i | 3.9% | 0.8 | -2.3%
O=c1ccc2cc(S(=O)(=O)Nc3ccc(F)c(Cl)c3)ccc2[nH]1 | 4.6% | -44.2% | 13.0% | . | 0.9%
CCc1ccc(C(=O)C(C)CN2CCCCC2)cc1 (centres undefined) | . | . | . | . | -5.0%
CC1=Nc2cc(C(=O)NC3CCCC3)ccc2Sc2ccc(Cl)cc21 | ? | -65.3% | 1.58µM* | . | .
COc1cc(/C=N/NS(=O)(=O)c2ccc(C)cc2)ccc1OCc1ccc(C(=O)O)cc1 | -10.1% | -30.2% | 2.82µM* | 3.6 | -8.3%
O=c1cc(-c2c(F)c(F)c(F)c(F)c2F)oc2ccccc12 | -4.4% | -35.1% | 14.2% | -13.0 | -6.5%
CC1Cn2c(C(=O)NCc3ccccc3Cl)cc3cccc(c32)S1 (centres undefined) | -7.4% | i | 11.2µM* | . | .
NS(=O)(=O)c1ccc(NC(=O)Nc2ccc(C(F)(F)F)cc2)cc1 | -11.5% | -14.6% | 5.01µM* | 3.0 | 4.9%
